From PubChem BioAssay (NCI)
Compounds without any hit were thinned out: in the full panel of roughly 79,000, 15% have a hit. Activity calls are given as the source filed them. Cut-off read from the data, not from the text of the source: active = growth inhibition above about 70%; inactive = the rest.

Assays:
[1] = NCI Yeast Anticancer Drug Screen. Data for the sgs1 strain (AID 173);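 note: 0% = growth of vehicle-only control cultures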; conditions: S. cerevisiae sgs1 mutant, stronger effect = higher value
In short: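 Inhibition of yeast growth served as the measure. The mutant strain was treated with each compound, and growth was normalised to cultures receiving vehicle alone.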

[2] = NCI Yeast Anticancer Drug Screen. Data for the mlh1 rad18 strain (AID 175); conditions: S. cerevisiae mlh1 rad18 strain growth inhibition, stronger effect = higher value
In short: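 Compound-treated yeast growth, normalised to vehicle controls. Strain bears defined DNA repair mutations.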

[3] = NCI Yeast Anticancer Drug Screen. Data for the rad18 strain (AID 177); conditions: S. cerevisiae rad18 mutant growth inhibition, stronger effect = higher value
In short: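 Inhibition values reflect reduced yeast growth compared with vehicle-treated controls, using a strain engineered with a DNA damage repair defect.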

[4] = NCI Yeast Anticancer Drug Screen. Data for the rad52 strain (AID 147);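 note: 0% = growth of vehicle-treated control cultures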; conditions: S. cerevisiae rad52 mutant growth inhibition, stronger effect = higher value
In short: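 Genetically altered yeast (DNA damage repair defect) treated with compound; inhibition calculated relative to vehicle.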

[5] = NCI Yeast Anticancer Drug Screen. Data for the wt1 strain (AID 149);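 note: 0% = growth of vehicle-treated wt1 cultures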; conditions: S. cerevisiae wt1 strain (SPY 50644) growth inhibition, stronger effect = higher value
In short: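 Vehicle-normalised growth inhibition; strain wt1; compound exposure.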

[6] = NCI Yeast Anticancer Drug Screen. Data for the mgt1 strain (AID 153); conditions: S. cerevisiae mgt1 mutant growth inhibition, stronger effect = higher value
In short: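 Read-out: yeast growth inhibition vs vehicle control. Strain mgt1, drawn from a panel altered in DNA damage repair or cell cycle control.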

[7] = NCI Yeast Anticancer Drug Screen. Data for the rad50 strain (AID 155);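 note: 0% = growth of vehicle-only cultures of the same strain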; conditions: S. cerevisiae rad50 strain growth inhibition, stronger effect = higher value
In short: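 A DNA repair-deficient yeast mutant serves as the test organism; compound-induced growth inhibition is calculated against vehicle-treated cells.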

[8] = NCI Yeast Anticancer Drug Screen. Data for the mec2-1 strain (AID 157); conditions: S. cerevisiae mec2-1 strain, stronger effect = higher value
In short: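 Cells of the genetically defined mec2-1 yeast strain are incubated with test compound. Inhibition of growth is calculated against vehicle-treated controls.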

[9] = NCI Yeast Anticancer Drug Screen. Data for the rad14 strain (AID 159);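 note: 0% = growth of vehicle-treated control cultures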; conditions: S. cerevisiae rad14 strain growth inhibition, stronger effect = higher value
In short: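 Vehicle-treated cultures served as the baseline for growth inhibition of a DNA repair-mutant yeast strain exposed to each compound.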

[10] = NCI Yeast Anticancer Drug Screen. Data for the sgs1 mgt1 strain (AID 161);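 note: 0% = growth of cultures given vehicle only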; conditions: S. cerevisiae sgs1 mgt1 strain, stronger effect = higher value
In short: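 Test agents were incubated with a DNA-repair-mutant yeast strain. Growth was then read and compared against vehicle-treated controls.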

[11] = NCI Yeast Anticancer Drug Screen. Data for the CLN2oe strain (AID 163);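 note: 0% = growth of vehicle-only control cultures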; conditions: S. cerevisiae CLN2oe strain, stronger effect = higher value
In short: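 Strain altered in cell-cycle control, incubated with compound; growth compared to solvent-treated controls.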

[12] = NCI Yeast Anticancer Drug Screen. Data for the cln2 rad14 strain (AID 165);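 note: 0% = growth equal to vehicle treated cultures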; conditions: S. cerevisiae cln2 rad14 strain, stronger effect = higher value
In short: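 The screen exposed genetically defined yeast (cln2 rad14) to test compounds and scored growth inhibition relative to vehicle-treated controls.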

[13] = NCI Yeast Anticancer Drug Screen. Data for the bub3 strain (AID 167); conditions: S. cerevisiae bub3 mutant strain, stronger effect = higher value
In short: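 Inhibition values come from growth of compound-treated mutant yeast normalised to vehicle-treated controls.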

[14] = NCI Yeast Anticancer Drug Screen. Data for the wt2 strain (AID 169);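 note: 0% = growth of vehicle-treated yeast cultures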; conditions: S. cerevisiae wt2 strain growth inhibition, stronger effect = higher value
In short: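 Steps: yeast strain treated with compound; growth recorded; inhibition calculated relative to cultures given vehicle alone.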

[15] = NCI Yeast Anticancer Drug Screen. Data for the mlh1 strain (AID 171);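 note: 0% = growth of vehicle-treated control cultures of the same strain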; conditions: S. cerevisiae mlh1 strain growth inhibition, stronger effect = higher value
In short: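 Yeast screen: mutant strain plus compound, growth scored against vehicle control wells.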

[16] = at 5.0 µM (retest, dose inferred, filed as 0.5)
[17] = at 50.0 µM (retest, dose inferred, filed as 5.0)

Measured: growth inhibition

O=C1C=C(Cl)C(=O)N1c1cccc(Cl)c1
inactive: [2]; [16] 0% | [3]; at 1.2 µM -1% | [3]; at 3.7 µM 36%
active: [1]; at 33.0 µM 100% | [1]; at 100.0 µM 99% | [2]; [17] 95% | [2]; at 50.0 µM 99.5% | [3]; at 11.0 µM 99% | [3]; at 33.0 µM 99% | [3]; at 100.0 µM 99%

Cc1cc(O)c(C(C)C)cc1C1(c2cc(C(C)C)c(O)cc2C)OC(=O)c2ccccc21
active: [7]; [17] 98% | [7]; at 50.0 µM 94.1% | [8]; [17] 98% | [8]; at 50.0 µM 91.7% | [10]; [17] 98% | [10]; at 50.0 µM 82% | [12]; [17] 97% | [12]; at 50.0 µM 97% | [13]; [17] 98% | [13]; at 50.0 µM 91.1% | [2]; [17] 98% | [2]; at 50.0 µM 91.6%
inactive: [4]; at 1.2 µM -4% | [4]; at 3.7 µM -3% | [4]; at 11.0 µM -5% | [4]; at 33.0 µM -3% | [4]; at 100.0 µM 34% | [5]; at 1.2 µM 2% | [5]; at 3.7 µM 2% | [5]; at 11.0 µM 5% | [5]; at 33.0 µM 1% | [5]; at 100.0 µM 20% | [6]; at 1.2 µM -1% | [6]; at 3.7 µM -1% | [6]; at 11.0 µM -2% | [6]; at 33.0 µM -3% | [6]; at 100.0 µM 18% | [7]; at 1.2 µM 3% | [7]; at 3.7 µM 0% | [7]; [16] 17% | [7]; at 11.0 µM 10% | [7]; at 33.0 µM 1% | [7]; at 100.0 µM 36% | [8]; at 1.2 µM 2% | [8]; at 3.7 µM 2% | [8]; [16] 0% | [8]; at 11.0 µM 1% | [8]; at 33.0 µM 4% | [8]; at 100.0 µM 29% | [9]; at 1.2 µM -1% | [9]; at 3.7 µM 1% | [9]; at 11.0 µM -1% | [9]; at 33.0 µM -4% | [9]; at 100.0 µM 33% | [10]; [16] 16% | [11]; at 1.2 µM -3% | [11]; at 3.7 µM -2% | [11]; at 11.0 µM -6% | [11]; at 33.0 µM -5% | [11]; at 100.0 µM 12% | [12]; [16] 51% | [13]; at 1.2 µM -2% | [13]; at 3.7 µM 1% | [13]; [16] -12% | [13]; at 11.0 µM -34% | [13]; at 33.0 µM 16% | [13]; at 100.0 µM 24% | [14]; at 1.2 µM -2% | [14]; at 3.7 µM -4% | [14]; at 11.0 µM -3% | [14]; at 33.0 µM -3% | [14]; at 100.0 µM 31% | [15]; at 1.2 µM 5% | [15]; at 3.7 µM 3% | [15]; at 11.0 µM 3% | [15]; at 33.0 µM -24% | [15]; at 100.0 µM 31% | [1]; at 1.2 µM 2% | [1]; at 3.7 µM 4% | [1]; at 11.0 µM 5% | [1]; at 33.0 µM 2% | [1]; at 100.0 µM 48% | [2]; [16] 9% | [3]; at 1.2 µM 10% | [3]; at 3.7 µM 4% | [3]; at 11.0 µM -2% | [3]; at 33.0 µM 3% | [3]; at 100.0 µM 32%

CN(C)CCCCN1c2ccccc2Sc2ccc(N=[N+]=[N-])cc21
active: [4]; at 100.0 µM 99% | [5]; at 100.0 µM 99% | [6]; at 100.0 µM 99% | [7]; [16] 91% | [7]; [17] 99% | [7]; at 50.0 µM 84.2% | [7]; at 100.0 µM 98% | [8]; [17] 99% | [8]; at 50.0 µM 79.2% | [8]; at 100.0 µM 99% | [9]; at 100.0 µM 99% | [10]; [17] 99% | [10]; at 50.0 µM 90.5% | [11]; at 100.0 µM 98% | [12]; [17] 99% | [12]; at 50.0 µM 89.5% | [13]; [17] 98% | [13]; at 50.0 µM 72% | [13]; at 100.0 µM 98% | [14]; at 100.0 µM 99% | [15]; at 100.0 µM 99% | [2]; [17] 99% | [2]; at 50.0 µM 91.5% | [3]; at 100.0 µM 99%
inactive: [4]; at 1.2 µM 29% | [4]; at 3.7 µM 37% | [4]; at 11.0 µM 45% | [4]; at 33.0 µM 49% | [5]; at 1.2 µM 23% | [5]; at 3.7 µM 36% | [5]; at 11.0 µM 36% | [5]; at 33.0 µM 47% | [6]; at 1.2 µM 19% | [6]; at 3.7 µM 20% | [6]; at 11.0 µM 31% | [6]; at 33.0 µM 51% | [7]; at 1.2 µM 6% | [7]; at 3.7 µM 20% | [7]; at 11.0 µM 15% | [7]; at 33.0 µM 47% | [8]; at 1.2 µM 33% | [8]; at 3.7 µM 31% | [8]; [16] 33% | [8]; at 11.0 µM 36% | [8]; at 33.0 µM 42% | [9]; at 1.2 µM 0% | [9]; at 3.7 µM 8% | [9]; at 11.0 µM 19% | [9]; at 33.0 µM 55% | [10]; [16] -16% | [11]; at 1.2 µM 19% | [11]; at 3.7 µM 18% | [11]; at 11.0 µM 24% | [11]; at 33.0 µM 39% | [12]; [16] 8% | [13]; at 1.2 µM -8% | [13]; at 3.7 µM -10% | [13]; [16] 4% | [13]; at 11.0 µM -14% | [13]; at 33.0 µM 14% | [14]; at 1.2 µM -8% | [14]; at 3.7 µM -15% | [14]; at 11.0 µM -14% | [14]; at 33.0 µM 46% | [15]; at 1.2 µM 32% | [15]; at 3.7 µM 31% | [15]; at 11.0 µM 35% | [15]; at 33.0 µM 57% | [2]; [16] 23% | [3]; at 1.2 µM 10% | [3]; at 3.7 µM 14% | [3]; at 11.0 µM 24% | [3]; at 33.0 µM 57%
